Rows were chosen to be rich in hits. Some 15% of all compounds tested hit in one or more screens of this group.
Pf growth 48h – Primary qHTS for delayed death inhibitors of the malarial parasite plastid, 48 hour incubation; P. falciparum luciferase growth in erythrocytes, 48 h; Potency, µM (top dose mostly 28.7 µM), for the others: at the top dose activity change, negative = inhibition, most hits filed as inhibitors; hit rate 5.9% among 310,000; note: potency is the fitted concentration of half-maximal effect; % is set by controls: 0 for no effect and ±100 for the full control effect
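Luciferase-expressing P. falciparum in infected erythrocytes (2% hematocrit, 0.1% parasitemia final) in RPMI 1640/0.5% Albumax were exposed to compound for 48 hours at 37 C, 5% CO2; growth read as luminescence.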
HCMV antiviral – qHTS Assay for inhibitors of the human cytomegalovirus (HCMV); HFF cells, HCMV-luciferase reporter, 72 h; active compounds read low; activity change, negative = inhibition, % at 57.5 µM; hit rate 4.5% among 410,000; AID 1259415, 2018; in the data active = activity change below about -60%; inconclusive = no clear call, values can overlap the other calls; inactive = above about -39%; note: % is set by controls: 0 for no effect and ±100 for the full control effect
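Luciferase read-out from HCMV-luciferase-infected HFFs (MOI 1 PFU/cell) 72 h post infection at 37C; compounds added after 16 h cell attachment; activity normalized between buffer-only basal and Salinomycin (10uM) inhibitor controls.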
Sm TGR inh – qHTS Assay for the Inhibitors of Schistosoma Mansoni Peroxiredoxins. Schistosoma mansoni thioredoxin glutathione reductase (TGR), Q962Y6. purified TGR, DTNB reduction, TNB absorbance 405 nm. Potency, µM (doses to about 114 µM), without a hit: top-dose activity change, negative = inhibition, actives largely listed as inhibitors. hit rate 3% among 360,000; note: potency is the fitted concentration of half-maximal effect; % is set by controls: 0 for no effect and ±100 for the full control effect; nearly all actives have a fitted effect of over 60% in size
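Kinetic colorimetric format: TGR-catalysed, NADPH-driven DTNB reduction monitored via TNB absorbance. Enzyme dispensed at 20 nM; compound exposure 15 min at room temperature before reaction start.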
SARS PLP yeast – qHTS of Yeast-based Assay for SARS-CoV PLP | AID 485353, 2010 | Potency, µM (titrated, usually from 32.9 µM), inactives show at the top dose activity, positive = growth rescue, actives largely listed as activators | S. cerevisiae expressing SARS-CoV PLpro, growth rescue | hit rate 0.19% among 330,000; calls by dose curve; note: potency is the fitted concentration of half-maximal effect; 0% is about no effect; nearly all actives have a fitted effect of over 55% in size
Pf growth 96h – Primary qHTS for delayed death inhibitors of the malarial parasite plastid, 96 hour incubation. P. falciparum luciferase reporter growth, 96 h. Potency, µM (series often up to 28.7 µM), for inactives: top-dose activity change, negative = inhibition, hits mostly inhibitors. hit rate 6.9% among 320,000; note: potency is the fitted concentration of half-maximal effect; % is set by controls: 0 for no effect and ±100 for the full control effect
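Plates of compound plus infected erythrocytes (2% hematocrit, 0.05% parasitemia final) incubate 96 hours, 37 C, 5% CO2. Detection reagent added; reduced luminescence from the parasites' luciferase reporter flags inhibition.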
HCV inh – qHTS Assay for Inhibitors of Hepatitis C Virus (HCV) | hit rate 3.4% among 340,000 | Huh7.5.1 HCVcc-Cre infection, luciferase reporter, 44 h | Potency, µM (series often up to 41.8 µM), for the others: top-dose activity change, negative = inhibition, hits mostly inhibitors; note: potency is the fitted concentration of half-maximal effect; % is set by controls: 0 for no effect and ±100 for the full control effect
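Compounds are dispensed onto cells plated 4 h earlier at 1,000 per well, with HCVcc-Cre virus (about 0.5 moi) added next. Following 44 h of culture, luminescent signal is measured for 15 sec after 15 min with substrate at room temperature.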
Starred values were filed as active, the others as inactive; i = inactive; ? = inconclusive; . = no result shown. Unless noted, calls come from the whole dose curve; as a rule, active = well fitted curve in the direction sought with a large enough effect; inconclusive = small, poorly fitted or top-dose-only effect, or another doubt; inactive = no such curve, though single readings can be large; an effect the other way counts as inactive or inconclusive.

SMILES	Pf growth 48h	HCMV antiviral	Sm TGR inh	SARS PLP yeast	Pf growth 96h	HCV inh
CCCCOCCCNC(=O)C[C@@H]1C[C@@]2(C(=O)OC)CCCCC=C2N(Cc2ccccc2)C1=O	.	-11	.	.	.	.
CCOC(=O)CCNC(=O)C1=CN2CCN(Cc3ccccc3C)C(=O)N=C2O1	.	6	.	.	.	.
S=C(Nc1ccccc1)Nc1ccc2cn[nH]c2c1	102%	?	?	-2%	102%	8%
Cc1ccc2oc(/N=C(\N)NC(=O)C(C)(C)C)nc2c1	-88%	-90*	11%	0%	-16%	-69%
CC(=O)c1cccc(-c2ccnc3c2CC(C(=O)Nc2cccc(NS(C)(=O)=O)c2)O3)c1 (configuration not stated)	.	5	.	.	.	.
CC1(C)Cc2c(C#N)c(SCC(=O)c3ccccc3)nc(N3CCOCC3)c2CS1	2.3µM*	18	-21%	3%	?	?
COc1ccc(N2CCN(C(=O)C3Cc4ccccc4CN3C(=O)c3ccco3)CC2)cc1 (configuration not stated)	8.3µM*	-13	-27%	0%	?	12%
COc1ccc(CCCc2n[nH]c(=S)o2)cc1	20%	5	0%	1%	i	-2%
CC(NC(=O)c1cccs1)C(c1cccs1)N1CCOCC1 (configuration not stated)	-20%	49	1%	-12%	2.6µM*	9%
Oc1cccc(Nc2nc(N3CCOCC3)nc(N3CCOCC3)n2)c1	12µM*	27	-33%	-8%	?	?
CCOC(=O)c1[nH]c2ccc(Br)cc2c1NC(=O)CCN1CCCCC1	?	.	0%	-2%	?	.
COc1ccc(CCN2C(=O)C(Oc3ccccc3C)C2c2ccc3c(c2)OCO3)cc1OC (configuration not stated)	12µM*	61	3%	0%	58%	?
C=CCNC(=S)Nc1ccccc1	1%	-15	-19%	5%	38%	9%
CSc1nc(SCc2ccccc2)[nH]c(=O)n1	.	11	.	.	.	.
CCC(=O)N1N=C(c2c(O)n(C)c(=O)n(C)c2=O)CC1c1ccccc1 (configuration not stated)	?	?	10%	0%	?	?
CC/C(=C/c1sc2ccccc2[n+]1CC)SC	?	-6	2%	-2%	1.7µM*	?
NNC(=O)COc1ccc(-c2n[nH]c(C(F)(F)F)c2-c2ccc(Br)cc2)c(O)c1	9.3µM*	27	-15%	-1%	8.3µM*	-25%
COc1cc(C(=O)Nc2ccc3nc4n(c(=O)c3c2)CCCCC4)cc(OC)c1OC	-8%	9	-13%	?	2.6µM*	11µM*
O=C(Nc1cc(Cl)ccc1-n1cncn1)c1ccc(Br)o1	?	12	9%	2%	29%	?
CS(=O)(=O)Nc1ccc2c(c1)[C@H]1C[C@H](CC(=O)NCc3cccc(F)c3)O[C@@H](CO)[C@H]1O2	.	14	.	.	.	.

Source: PubChem BioAssay (National Center for Advancing Translational Sciences (NCATS))
